# USP17 inh: inhibitors of human USP17 deubiquitinase. Ubiquitin carboxyl-terminal hydrolase 17-like protein 5 (Homo sapiens), A8MUK1. purified USP17, Ub-rhodamine cleavage fluorescence, 3 h. inhibition, % at 50 µM. 47,000 compounds, 6.5% hits
# USP30 block: inhibitors of human USP30 deubiquitinase; Ubiquitin carboxyl-terminal hydrolase 30 (Homo sapiens), Q70CQ3; purified USP30, Ub-rhodamine cleavage fluorescence; inhibition, % at 25 µM; 47,000 compounds, 5.3% hits; AID 1645860, 2021
# Numbers without * were called inactive; i = inactive; nt = no result shown. An excerpt weighted towards active compounds, which were near 9.6% of everything screened. Rule as the data show it: active = inhibition above about 30%; inactive = the rest.
SMILES,USP17 inh,USP30 block
Cc1ccc(-c2ncc(C(=O)Nc3ccc(Cl)cc3)c(-c3ccncc3)n2)cc1,-104,i
CC(CCc1ccccc1)NC(=O)c1nc(-c2ccc(F)cc2)no1 (stereo not drawn),13,20
O=C(NCC1CCCO1)c1c(-c2ccccc2)nnc2ccccc12 (stereo not drawn),-7,0
CCOc1cc(N2CCOCC2)c(OCC)cc1NC(=O)COC(=O)c1ccc2ncsc2c1,4,2
CCOc1cc(N2CCOCC2)c(OCC)cc1NC(=O)c1cc2c(s1)CCC2,36*,11
Cc1noc(-c2ccc(N3CCCC(C(=O)NCc4ccc(F)cc4)C3)nc2)n1 (stereo not drawn),58*,28
CN(C(=O)C1(c2ccccc2)CC1)c1nc2c(s1)CCc1occc1-2,13,-38
COc1ccccc1CNC(=O)C1CCCN(S(=O)(=O)Cc2ccc(Cl)cc2)C1 (stereo not drawn),16,30*
COc1ccc(C(=O)CN2CCc3nc4ccncc4cc3C2)cc1,-141,i
O=C(NCc1ccco1)c1ccc2c(=O)n(Cc3ccco3)c(=O)[nH]c2c1,40*,-22
Cc1cccc(OCCn2c(NC(=O)c3ccc(Cl)cc3)nc3ccccc32)c1,19,28
CCNC(=O)c1cn(-c2ccc(S(=O)(=O)N3CCCC(C)C3)cn2)cn1 (stereo not drawn),44*,nt
Cc1c2oc3c(C)ccc(C(=O)N[C@@H]4C(=O)N[C@H](C(C)C)C(=O)N5CCC[C@H]5C(=O)N(C)CC(=O)N(C)[C@@H](C(C)C)C(=O)O[C@@H]4C)c3nc-2c(C(=O)N[C@@H]2C(=O)N[C@H](C(C)C)C(=O)N3CCC[C@H]3C(=O)N(C)CC(=O)N(C)[C@@H](C(C)C)C(=O)O[C@@H]2C)c(N)c1=O,35*,-158
COc1ccccc1N1CCN(C(=O)CC(c2ccccc2)c2ccccc2)CC1,-9,0
FC(F)(F)Oc1ccc(-c2cnc(NCc3ccc(Cl)cc3)nc2)cc1,25,34*
COc1ccc(NC(=O)c2nnn(-c3ccccc3)c2C)cc1Cl,10,-4
FC(F)(F)c1c(-c2ccccc2)c2cc(Cl)ccc2n1CCOc1ccccc1,-3,-18
Cc1ccc(-c2cn3ccn(-c4ccc(F)cc4)c(=O)c3n2)cc1,18,29
CCc1noc(C)c1C(=O)Nc1nnc(C2CC2)s1,0,-2
O=S(=O)(c1cccnc1)N1CCN(c2ccc(-c3ccncc3)nn2)CC1,6,18
CCC(CO)Nc1ncnc2c1oc1nc(CC(C)C)c3c(c12)CCC3 (stereo not drawn),-15,9
Cc1c(S(=O)(=O)N2CCCC2)cc(C(=O)Nc2ccccc2)n1C,46*,9
COc1ncccc1CN1CCC2(CC1)CC(Nc1nccs1)CO2 (stereo not drawn),-17,1
Cc1noc(C)c1CC(=O)N1CCC(Nc2cccnc2)C1 (stereo not drawn),-17,-87
O=C(COC(=O)C(c1ccccc1)c1ccccc1)NCc1ccccc1,25,34*
SMILES,USP17 inh,USP30 block
Cc1ccc(S(=O)(=O)NCCn2c(N)c(C#N)c3nc4ccccc4nc32)cc1,40*,-154
CC(NC(=O)Cn1c(=O)c(N2CCOCC2)nc2ccccc21)c1ccccc1 (stereo not drawn),-146,i
Cc1cccc(N2CCN(c3ncnc4sc(C(=O)O)c(C)c34)CC2C)c1 (stereo not drawn),-8,-138
Cc1ccccc1OCCC(=O)NC(c1ccccc1)c1ccccc1,32*,21
COc1ccc(C(C(=O)NC2CCCC2)N(C(=O)Cn2nnc(-c3ccc(C)o3)n2)c2ccccc2C)cc1 (stereo not drawn),22,1
O=C(NCc1ccc2c(c1)OCO2)c1[nH]nc2c1COc1ccccc1-2,60*,39*
CC(C)c1ccc(NC(=O)c2cc(-c3cccnc3)n[nH]2)cc1,-1,46*
CCc1ccc(N2C(=O)c3ccccc3C2C(=O)NCc2ccccc2OC)cc1 (stereo not drawn),68*,63*
O=C(NCc1ccc(F)cc1)c1cc(-n2cnnn2)ccc1Cl,67*,30*
COc1ccc(N2CCN(c3ncc4c(=O)n(Cc5ccco5)ccc4n3)CC2)cc1,0,7
COc1cc2c(C#N)c(OC)nc3c2c(n1)NC(C)(c1ccc(Br)cc1)N3 (stereo not drawn),0,-16
CCc1noc(-c2ccc(OCC(=O)Nc3ccc(C)cc3C)cc2)n1,51*,15
COc1ccc(CC(=O)N2CCC(c3nc(C)ncc3-c3cc(C)no3)CC2)cc1,-7,0
COc1ccc(CCNCc2cc3c(C)nn(-c4ccc(Cl)cc4)c3[nH]c2=O)cc1OC,29,-33
O=C1CN(Cc2cccc(F)c2)S(=O)(=O)c2ccccc2N1Cc1ccccc1F,6,31*
O=C(c1cccnc1)N1CCCCCC1c1cc(-c2ccc(F)cc2)on1 (stereo not drawn),-10,-17
CC(NC(=O)[C@H](C)NC(=O)C1CCN(C(=O)[C@H](Cc2ccccc2)NC(=O)OC(C)(C)C)CC1)c1ccccc1 (stereo partly drawn),-3,6
CC1=CC[C@]2(C)C[C@@H](O)[C@](O)(C(C)C)C2CC1 (stereo partly drawn),1,32*
Cc1ccc(CNC(=O)COC(=O)c2cc(-c3ccccc3Cl)nc3ccccc23)cc1,13,-27
O=C(Nc1cc(S(=O)(=O)N2CCOCC2)ccc1N1CCCC1)c1cc(=O)[nH]c2ccccc12,-11,-79
CCc1noc(-c2c(C)cc(C)n2CC(=O)NCc2ccc(Cl)cc2)n1,12,39*
